Each structure is given as a SMILES string. Activity calls are given as the source filed them. How the calls were made is not given here.

The target in the experiment is Pantothenate synthetase (Mycobacterium tuberculosis (strain ATCC 25618 / H37Rv)) (UniProt P9WIL5). The experiment can be described thus: Recombinant Mtb pantothenate synthetase (PanC) inhibitors, coupled enzyme, confirmatory (AID 375).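 Further: 0% = full reaction with vehicle and 100% = no enzyme background.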 The following applies: coupled enzyme assay; at 10 µM, hits give high values.
Chain of Pantothenate synthetase (Mycobacterium tuberculosis (strain ATCC 25618 / H37Rv)) (P9WIL5 whole entry, looked up): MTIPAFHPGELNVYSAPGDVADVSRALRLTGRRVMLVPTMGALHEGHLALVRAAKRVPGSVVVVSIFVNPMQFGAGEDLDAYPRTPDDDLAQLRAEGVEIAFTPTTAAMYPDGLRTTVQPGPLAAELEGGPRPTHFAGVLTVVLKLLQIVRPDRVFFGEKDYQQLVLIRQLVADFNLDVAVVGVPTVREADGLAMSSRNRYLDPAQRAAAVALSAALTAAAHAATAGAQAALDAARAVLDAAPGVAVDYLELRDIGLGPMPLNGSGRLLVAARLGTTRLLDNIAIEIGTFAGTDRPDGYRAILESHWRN
Consider `O=c1c2ccccc2nc(SCc2cn3ccsc3n2)n1-c1ccc(F)cc1`, for which the inhibition (usually the percentage by which the read-out fell short of the control) was 0% (inactive).
With `O=C(C(Cc1ccccc1)n1cccc1)N1CCCCCC1` (centres undefined), the inhibition is 8% (inactive).
The same measure for `CC(=O)Nc1ccc(Oc2cc(C#N)c(C#N)cc2N2CCCCCC2)cc1`: 0% (inactive); for `O=C(CN1CCN(c2nc(-c3ccc(Cl)cc3)cs2)CC1)NCc1ccco1`: 4% (inactive); for `CS(=O)(=O)c1ccc2nc(NC(=O)C3C4C=CC(C4)C3C(=O)O)sc2c1` (centres undefined): 1% (inactive).
On to `CCn1cc(C(=O)NCC2CCCO2)c(=O)c2cc(S(=O)(=O)N(C)C3CCCCC3)ccc21` (centres undefined), for which the inhibition is 5% (inactive).
Next, `CCc1nc(C)ccc1OCC(=O)O`: 3% (inactive).
In the case of `COC(=O)c1ccccc1NC(=O)C1CC(=O)N(c2ccccc2)C1` (centres undefined), the inhibition was 4% (inactive).
`O=C(CSc1nnc(CNC(=O)c2c(F)cccc2Cl)o1)c1ccccc1`: the inhibition is 0% (inactive).
The same measure for `CCOC(=O)CN1CC23C=CC(O2)C(C(=O)Nc2ccc(OCC)cc2)C3C1=O` (centres undefined): 3% (inactive); for `Cn1cc(C2NC(=O)c3c(sc4c3CCCC4)N2)c2ccccc21` (centres undefined): 0% (inactive); for `Cc1cc(C)n2cc(CSc3nnnn3C)nc2n1`: 0% (inactive).
Next, `C=CCSc1nnc(Cc2c(C)[nH]c3ccccc23)o1`: 0% (inactive); `CCOc1ccccc1OCC(=O)Nc1nnc(COC)s1`: 4% (inactive).
The same measure for `CC(=O)OCC(=O)[C@@]12OC(C)(C)O[C@@H]1C[C@H]1[C@@H]3C[C@H](F)C4=CC(=O)C=C[C@]4(C)[C@@]3(F)[C@@H](O)C[C@@]12C`: 1% (inactive).
For `Cc1[nH]c(=O)[nH]c(=O)c1S(=O)(=O)N1CCCC(C(=O)NCc2ccco2)C1` (centres undefined), the inhibition is 5% (inactive).
Take `COc1ccc(C(=O)c2ccccc2)c(O)c1`: the inhibition was 1% (inactive).
The same measure for `COC1CCCCC1NS(=O)(=O)c1ccccc1` (centres undefined): 0% (inactive); for `O=S(=O)(c1ccc2ccccc2c1)N(CC(O)CN1CCOCC1)c1ccccc1` (centres undefined): 0% (inactive).
The same measure for `CCCCC(=O)O[C@H]1CC[C@H]2[C@@H]3CCc4cc(O)ccc4[C@H]3CC[C@]12C`: 6% (inactive); for `O=C(CSc1nc(-c2ccccc2)cs1)NCc1ccco1`: 0% (inactive); for `CNC(=O)c1c(O)c2cccc3c2n(c1=O)CC3`: 1% (inactive).
As for `CC1CCCC(NC(=O)CN2CCN(Cc3ccc(Cl)cc3)C2=O)C1C` (centres undefined), the inhibition is 7% (inactive).
As to `Cc1cc(N2CCOCC2)nc2ccc(NC(=O)C3CCC(C)CC3)cc12` (centres undefined), the inhibition was 0% (inactive).

Values taken from PubChem BioAssay.
